For eight compounds, growth inhibition results are on record in PubChem BioAssay (NCI).

Structures are written as SMILES. “And” between values parts separate entries of the source, which are not always exact repeats. Identical values can stand only once. Compounds without any hit were thinned out: in the full panel of roughly 79,000, 15% have a hit. A number with no mark means an inactive call. The source made the active and inactive calls. Cut-off read from the data, not from the text of the source: active = growth inhibition above about 70%; inactive = the rest.

The nature of test [1]: NCI Yeast Anticancer Drug Screen. Data for the rad50 strain (AID 155).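 Note: 0% = growth of vehicle-only cultures of the same strain.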 To be noted: S. cerevisiae rad50 strain growth inhibition, hits give high values. Summed up:
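Vehicle-treated cultures provide the reference for the growth inhibition reported for compound-exposed, repair-deficient yeast.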

The nature of test [2]: NCI Yeast Anticancer Drug Screen. Data for the mec2-1 strain (AID 157). The following applies: S. cerevisiae mec2-1 strain, hits give high values. An outline of the steps: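 Strain: mec2-1 (DNA repair/cell cycle alteration). Compound exposure, then growth measured; inhibition expressed relative to vehicle.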
The nature of test [3]: NCI Yeast Anticancer Drug Screen. Data for the sgs1 mgt1 strain (AID 161).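 Note: 0% = growth of cultures given vehicle only.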 The following applies: S. cerevisiae sgs1 mgt1 strain, hits give high values. Summed up: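 Mutant yeast exposed to compound; growth scored against vehicle-only wells.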
The nature of test [4]: NCI Yeast Anticancer Drug Screen. Data for the cln2 rad14 strain (AID 165).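 Note: 0% = growth equal to vehicle treated cultures.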 To be noted: S. cerevisiae cln2 rad14 strain, hits give high values. Summed up:
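Compounds are applied to the cln2 rad14 yeast strain, and growth is then compared with that of vehicle-treated cultures to give inhibition.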

A short description of test [5]: NCI Yeast Anticancer Drug Screen. Data for the bub3 strain (AID 167). To be noted: S. cerevisiae bub3 mutant strain, hits give high values. An outline of the steps: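 Mutant yeast screening strain plus compound; vehicle-treated cultures serve as the 0% inhibition reference.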
Test [6] can be described thus: NCI Yeast Anticancer Drug Screen. Data for the mlh1 rad18 strain (AID 175). To be noted: S. cerevisiae mlh1 rad18 strain growth inhibition, hits give high values. Summed up:
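Read-out is yeast growth inhibition, calculated against vehicle-only controls. The compound was applied to a strain engineered with DNA damage repair alterations.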

Setting [7] is: at 5.0 µM (retest, dose inferred, filed as 0.5).
Where [8] appears, read: at 50.0 µM (retest, dose inferred, filed as 5.0).

Consider `CC[CH2][Sn]([F])([F])[CH2]CC`, for which the growth inhibition in test [1] (setting [7]) is 20%; in test [1] (setting [8]), 94% (active); in test [1] (at 50.0 µM) it was 83% (active); in test [2] (setting [7]) it was 12%; in test [2] (setting [8]), 97% (active); in test [2] (at 50.0 µM), 87.7% (active). Further, the growth inhibition was 11% in test [3] (setting [7]); 94% (active) in test [3] (setting [8]); 84.7% (active) in test [3] (at 50.0 µM); 17% in test [4] (setting [7]); 91% (active) in test [4] (setting [8]); 83.5% (active) in test [4] (at 50.0 µM). Also, the growth inhibition in test [5] (setting [7]) was 14%; in test [5] (setting [8]) it was 96% (active); in test [5] (at 50.0 µM), 81.2% (active); in test [6] (setting [7]), 13%; in test [6] (setting [8]), 95% (active); in test [6] (at 50.0 µM), 86.5% (active).

Consider `CCCCC1CCCCCCc2[nH]c(/C=C3\N=C(c4ccc[nH]4)C=C3OC)cc21` (centres undefined), for which the growth inhibition in test [1] (setting [7]) is 24%; in test [1] (setting [8]) it was 91% (active); in test [1] (at 50.0 µM), 82.3% (active); in test [2] (setting [7]), 23%; in test [2] (setting [8]) it was 93% (active); in test [2] (at 50.0 µM), 86.5% (active). Further, the growth inhibition in test [3] (setting [7]) was 45%; in test [3] (setting [8]) it was 93% (active); in test [3] (at 50.0 µM), 84.8% (active); in test [4] (setting [7]), 39%; in test [4] (setting [8]), 94% (active); in test [4] (at 50.0 µM), 81.2% (active). The growth inhibition is 29% in test [5] (setting [7]); 93% (active) in test [5] (setting [8]); 81.9% (active) in test [5] (at 50.0 µM); 34% in test [6] (setting [7]); 90% (active) in test [6] (setting [8]); 80.5% (active) in test [6] (at 50.0 µM).

On to `CC(C)(C)[CH2][Hg][Cl]`, for which the growth inhibition in test [1] (setting [7]) was 100% (active); in test [1] (setting [8]) it was 100% (active); in test [1] (at 50.0 µM), 99.7% (active); in test [2] (setting [7]), 100% (active); in test [2] (setting [8]), 100% (active); in test [2] (at 50.0 µM), 99.5% (active). Moreover, the growth inhibition in test [3] (setting [7]) was 100% (active); in test [3] (setting [8]), 99% (active); in test [3] (at 50.0 µM), 99.5% (active); in test [4] (setting [7]) it was 100% (active); in test [4] (setting [8]), 99% (active); in test [4] (at 50.0 µM) it was 98.7% (active). In addition, the growth inhibition is 100% (active) in test [5] (setting [7]); 100% (active) in test [5] (setting [8]); 99.5% (active) in test [5] (at 50.0 µM); 99% (active) in test [6] (setting [7]); 99% (active) in test [6] (setting [8]); 99.5% (active) in test [6] (at 50.0 µM).

On to `CC(Br)CN1CCOCC1` (centres undefined), for which the growth inhibition in test [1] (setting [7]) was 91% (active); in test [1] (setting [8]) it was 97% (active); in test [1] (at 50.0 µM), 94.2% (active); in test [2] (setting [7]) it was 25%; in test [2] (setting [8]), 98% (active); in test [2] (at 50.0 µM), 96.8% (active). Moreover, the growth inhibition in test [3] (setting [7]) is 58%; in test [3] (setting [8]) it was 94% (active); in test [3] (at 50.0 µM), 67.7%; in test [4] (setting [7]), 14%; in test [4] (setting [8]), 66%; in test [4] (at 50.0 µM) it was 12.8%. In addition, the growth inhibition in test [5] (setting [7]) was -10%; in test [5] (setting [8]) it was 36%; in test [5] (at 50.0 µM) it was 2.6%; in test [6] (setting [7]), 66%; in test [6] (setting [8]), 97% (active); in test [6] (at 50.0 µM), 96.2% (active).

`CCOC(=O)C(NC(=O)C(Cc1ccc(N(CCCl)CCCl)cc1)NC(C)=O)C(C)C` (centres undefined): the growth inhibition in test [1] (setting [7]) is -4%; in test [1] (setting [8]), -9%; in test [1] (at 50.0 µM), 17.5% and 11.7%; in test [2] (setting [7]), -1%; in test [2] (setting [8]) it was -1%; in test [2] (at 50.0 µM), 11.3% and -1.25%. The growth inhibition was -5% in test [3] (setting [7]); 7% in test [3] (setting [8]); 37.2% and -1.2% in test [3] (at 50.0 µM); -1% in test [4] (setting [7]); -2% in test [4] (setting [8]); 67.7% and -2.95% in test [4] (at 50.0 µM). The growth inhibition in test [5] (setting [7]) is -2%; in test [5] (setting [8]), -2%; in test [5] (at 50.0 µM), 19.1% and -22.9%; in test [6] (setting [7]), -4%; in test [6] (setting [8]), -1%; in test [6] (at 50.0 µM), 18.9% and -0.25%.

In the case of `Nc1ccc2cc(Br)ccc2c1`, the growth inhibition is -11% in test [1] (setting [7]); 26% in test [1] (setting [8]); 75.5% (active) in test [1] (at 50.0 µM); -2% in test [2] (setting [7]); 10% in test [2] (setting [8]); 30.6% in test [2] (at 50.0 µM). The growth inhibition is -10% in test [3] (setting [7]); 11% in test [3] (setting [8]); 46.6% in test [3] (at 50.0 µM); -31% in test [4] (setting [7]); -9% in test [4] (setting [8]); 31.1% in test [4] (at 50.0 µM). Also, the growth inhibition in test [5] (setting [7]) was -8%; in test [5] (setting [8]), 14%; in test [5] (at 50.0 µM) it was 45.9%; in test [6] (setting [7]), -16%; in test [6] (setting [8]), 20%; in test [6] (at 50.0 µM), 57.4%.

Regarding `COC1=[C]([Hg][Br])C(OC)OC1OC` (centres undefined), the growth inhibition in test [1] (setting [7]) was 99% (active); in test [1] (setting [8]), 99% (active); in test [1] (at 50.0 µM), 99.6% (active); in test [2] (setting [7]) it was 98% (active); in test [2] (setting [8]), 99% (active); in test [2] (at 50.0 µM), 99.5% (active). In addition, the growth inhibition in test [3] (setting [7]) was 99% (active); in test [3] (setting [8]), 99% (active); in test [3] (at 50.0 µM) it was 99.5% (active); in test [4] (setting [7]) it was 98% (active); in test [4] (setting [8]), 98% (active); in test [4] (at 50.0 µM) it was 98.8% (active). For the same compound, the growth inhibition in test [5] (setting [7]) was 99% (active); in test [5] (setting [8]) it was 99% (active); in test [5] (at 50.0 µM), 98.9% (active); in test [6] (setting [7]), 99% (active); in test [6] (setting [8]), 99% (active); in test [6] (at 50.0 µM), 99.5% (active).

Consider `N#CC(C#N)=Cc1ccc([N+](=O)[O-])s1`, for which the growth inhibition in test [1] (setting [7]) was -83%; in test [1] (setting [8]) it was 98% (active); in test [1] (at 50.0 µM) it was 99.6% (active); in test [2] (setting [7]) it was -45%; in test [2] (setting [8]), 99% (active); in test [2] (at 50.0 µM) it was 99.6% (active). For the same compound, the growth inhibition is -42% in test [3] (setting [7]); 98% (active) in test [3] (setting [8]); 99.2% (active) in test [3] (at 50.0 µM); -53% in test [4] (setting [7]); 98% (active) in test [4] (setting [8]); 98.5% (active) in test [4] (at 50.0 µM). In addition, the growth inhibition in test [5] (setting [7]) was -66%; in test [5] (setting [8]), 98% (active); in test [5] (at 50.0 µM), 99.3% (active); in test [6] (setting [7]) it was -83%; in test [6] (setting [8]) it was 97% (active); in test [6] (at 50.0 µM) it was 99.2% (active).
